Pf growth 48h – Primary qHTS for delayed death inhibitors of the malarial parasite plastid, 48 hour incubation. P. falciparum luciferase growth in erythrocytes, 48 h. Potency, µM (titrated, usually from 28.7 µM), for inactives: top-dose activity change, negative = inhibition, usual class: inhibitors. 310,000 tested, 5.9% active; also: potency is read from the fitted curve at half-maximal effect; % is scaled to controls: 0 for no effect and ±100 for the full control effect
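Growth was read as firefly luciferase luminescence after a 48 h, 37 C, 5% CO2 exposure of compounds to reporter-bearing P. falciparum cultures (0.1% parasitemia, 2% hematocrit final) in Albumax-supplemented RPMI 1640.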
Sm TGR inh – qHTS Assay for the Inhibitors of Schistosoma Mansoni Peroxiredoxins | 360,000 tested, 3% active | Schistosoma mansoni thioredoxin glutathione reductase (TGR), Q962Y6 | AID 485364, 2010 | purified TGR, DTNB reduction, TNB absorbance 405 nm | Potency, µM (titrated, usually from 114 µM), inactives show at the highest dose activity change, negative = inhibition, actives largely listed as inhibitors; also: potency is read from the fitted curve at half-maximal effect; % is scaled to controls: 0 for no effect and ±100 for the full control effect; nearly all actives have a fitted effect of over 60% in size
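TGR 20 nM + NADPH 100 uM (dispensed conc.), cpd preinc 15 min RT; start with NADPH (500 uM addition) then DTNB (15 mM addition). Kinetic TNB absorbance, 405 nm filter. Four-parameter Hill fit across titration.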
SARS PLP yeast – qHTS of Yeast-based Assay for SARS-CoV PLP. S. cerevisiae expressing SARS-CoV PLpro, growth rescue. Potency, µM (titrated, usually from 32.9 µM), without a hit: at the highest dose activity, positive = growth rescue, most hits filed as activators. 330,000 tested, 0.19% active. AID 485353, 2010; calls by dose curve; also: potency is read from the fitted curve at half-maximal effect; 0% is about no effect; nearly all actives have a fitted effect of over 55% in size
Pf growth 96h – Primary qHTS for delayed death inhibitors of the malarial parasite plastid, 96 hour incubation | P. falciparum luciferase reporter growth, 96 h | Potency, µM (titrated, usually from 28.7 µM), inactives show top-dose activity change, negative = inhibition, most hits filed as inhibitors | 320,000 tested, 6.9% active; also: potency is read from the fitted curve at half-maximal effect; % is scaled to controls: 0 for no effect and ±100 for the full control effect
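Delayed-death screen, second-generation endpoint: infected erythrocytes, 2% hematocrit, 0.05% parasitemia final; 96 hours at 37 C, 5% CO2; luciferase detection reagent; luminescence decrease equals reduced growth.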
HCMV antiviral – qHTS Assay for inhibitors of the human cytomegalovirus (HCMV); 410,000 tested, 4.5% active; HFF cells, HCMV-luciferase reporter, 72 h; hits give low values; activity change, negative = inhibition, % at 57.5 µM; in the data active = activity change below about -60%; inconclusive = no clear call, values can overlap the other calls; inactive = above about -39%; also: % is scaled to controls: 0 for no effect and ±100 for the full control effect
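Steps: HFFs plated, 16 h 37C; compounds added; HCMV-luciferase added to MOI 1 PFU/cell; 72 h 37C; OneGlo reagent, 5 min room temperature; luminescence read, normalized to controls.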
HCV inh – qHTS Assay for Inhibitors of Hepatitis C Virus (HCV); 340,000 tested, 3.4% active; Potency, µM (titrated, usually from 41.8 µM), without a hit: at the top dose activity change, negative = inhibition, most hits filed as inhibitors; AID 651820, 2012; Huh7.5.1 HCVcc-Cre infection, luciferase reporter, 44 h; also: potency is read from the fitted curve at half-maximal effect; % is scaled to controls: 0 for no effect and ±100 for the full control effect
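Whole-lifecycle infectious HCVcc-Cre system; cells 1,000/well, compound then virus (~0.5 moi) added 4 h after plating, 44 h culture. Luciferase read 15 sec following 15 min substrate incubation, room temp.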
The depositor's hits bear a star; ? = inconclusive; . = not tested or not shown. Most compounds without a hit are left out; they make up all but 15% or so of the library. Unless noted, calls follow the shape of the dose curve; as a rule, active = well fitted curve in the direction sought with a large enough effect; inconclusive = small, poorly fitted or top-dose-only effect, or another doubt; inactive = no such curve, though single readings can be large; an effect the other way counts as inactive or inconclusive.

SMILES | Pf growth 48h | Sm TGR inh | SARS PLP yeast | Pf growth 96h | HCMV antiviral | HCV inh
CC1=C([N+](=O)[O-])C(c2cccc(Br)c2)C2=C(N1)c1ccccc1C2=O (stereo not given) | 4.7µM* | ? | -17% | . | -90* | ?
O=C(OCc1ccc(F)cc1)c1cccnc1Cl | 18% | 1% | 11% | 7% | -60* | 14%
Cc1nc(SC(C(=O)c2ccccc2)c2ccccc2)nc2ccccc12 (stereo not given) | ? | 4% | 7% | ? | -11 | -12%
CCc1ccccc1NC(=O)C(CCSC)NS(=O)(=O)c1ccc2c(c1)oc(=O)n2C (stereo not given) | . | 2% | . | . | 7 | .
COc1ccc2ccccc2c1CN1CCN(C(=O)c2ccco2)CC1 | 6.6µM* | -20% | -6% | 11% | 13 | ?
CCCCN(C=O)c1c(CC)nc2ccc(C(=O)NCCc3ccccn3)cn12 | . | . | . | . | -23 | .
Cc1cc(C)cc(NC(=O)c2cccn2-c2ncc(C(F)(F)F)cc2Cl)c1 | ? | -1% | -11% | 13µM* | 32 | 4%
CCC(=O)OCC(=O)N=c1sccn1Cc1ccccc1Cl | ? | -7% | -4% | ? | -25 | -18%
Cn1c(C(=O)NC2CCCCC2)cc2sccc21 | 70% | -25% | 5% | . | 55 | 5%
CCc1ccccc1NC(=O)CNC(=O)c1cn(Cc2ccccc2)nc1-c1cccnc1 | ? | -7% | -10% | 5.9µM* | -11 | 34%
COc1cc(C(C(=O)NC2CCCC2)N(CCO)C(=O)Cn2nnc(-c3ccc(C)o3)n2)ccc1O (stereo not given) | 5% | 45µM* | -3% | -10% | -24 | -25%
COc1ccc(-n2c(N)c(C(=O)NCc3ccco3)sc2=S)cc1 | ? | -1% | 1% | ? | -2 | 6%
COc1ccc(NC(=O)CN2CCN(C(=O)c3ccco3)CC2)c(OC)c1 | 10µM* | 0% | -1% | -16% | -16 | 20%
Cc1ccc(S(=O)(=O)N(CC(=O)NCCSc2ccccn2)c2ccccc2F)cc1 | ? | -9% | -7% | ? | 0 | -2%
Cc1cccc(NC(=O)CN2C(=O)N/C(=C/c3cc(C)n(C)c3C)C2=O)c1 | -15% | 25µM* | -2% | 19% | -9 | 5%
COc1cccc(C(=O)NCCS(=O)(=O)N2CCc3ccccc3C2)c1 | -4% | -6% | -1% | 16% | -7 | 3%
Clc1ccc(C#Cc2cccnc2)cc1 | 46% | -6% | -3% | 80% | 31 | 4%
O=S(=O)(c1ccc(Cl)cc1)N1CCN(C(=S)Nc2ccccc2F)CC1 | 0.93µM* | -5% | 0% | ? | -22 | 3%
CCCCc1nc2ccccc2c(=O)n1-c1ccc(Cl)cc1[N+](=O)[O-] | ? | 15% | -3% | -3% | -62* | 13%
COc1ccc(Cc2nnc(NC(=O)c3ccco3)s2)cc1 | 56% | -3% | 3% | 35% | 145 | 5%
Cc1ccc[n+](CC(=O)Nc2cc(C(F)(F)F)ccc2N2CCOCC2)c1 | 2.1µM* | 9% | 0% | ? | 3 | 2%
CN1CCN(C(=O)/C=C/c2ccc([N+](=O)[O-])o2)CC1 | 12µM* | 18µM* | 2% | ? | -101* | ?
Cc1c(C(=O)NCc2cccc(C(F)(F)F)c2)sc(=O)n1Cc1cccc(F)c1 | . | . | . | . | -29 | .
O=c1c2ccccc2nc(-c2ccccc2)n1-c1ccccc1 | -13% | 8% | 0% | ? | -5 | -8%
Cn1c(SCC(=O)Nc2ccc3nc(SCC(=O)N4CCCC4)sc3c2)nnc1-c1ccccc1 | 9.3µM* | -1% | 3% | 3.3µM* | 31 | -23%
SMILES | Pf growth 48h | Sm TGR inh | SARS PLP yeast | Pf growth 96h | HCMV antiviral | HCV inh
CCOCCCN1C(=O)CN(C2CCCCCC2)C(=O)C1c1ccc(OCC)c(OC)c1 (stereo not given) | . | -1% | . | . | 53 | .
O=C(Nc1ccccc1)C1=C[C@@H](c2ccc(C(F)(F)F)cc2)C[C@@H](OCc2ccc(CO)cc2)O1 | ? | 6% | -1% | ? | 4 | ?
CCOc1ccc(CNC(=O)CCCc2cn(C)c3ccccc23)cc1OC | -27% | 6% | 6% | ? | -27 | ?
CCOC(=O)C1=C(c2ccccc2)Nc2ncnn2C1c1ccc(C(=O)O)cc1 (stereo not given) | 42% | 3% | 2% | 33% | 3 | 4%
C=CCn1c(O)c(N=O)c2ccccc21 | -3% | 10% | 1% | ? | -29 | -3%
COCCNC(=O)c1ccc(C)c(NC(=O)C2=C(C)OCCS2)c1 | 40% | -25% | 1% | 39% | 28 | 0%
CSc1ncc(Cl)c(C(=O)Nc2cccc(C)c2)n1 | -14% | -8% | 22% | -2% | -6 | -11%
CC(=O)c1cccc(NS(=O)(=O)c2cccc(S(=O)(=O)c3ccc(Br)cc3)c2)c1 | . | 13µM* | . | . | ? | .
Cc1cc(C)cc(NC(=O)CN2C(=O)c3ccccc3Sc3ccc(C(=O)N4CCOCC4)cc32)c1 | . | 5% | . | . | -23 | .
Clc1ccc(-c2nnc(-c3ccco3)nc2N2CCCCC2)cc1 | 4% | 2.8µM* | -60% | ? | ? | -26%
CCC(=O)NC(c1cccs1)c1cc([N+](=O)[O-])c2cccnc2c1OC (stereo not given) | -7% | 40µM* | -1% | 2% | -87* | .
CCCCCC(O)(c1ccccc1)C(CN1CCOCC1)c1ccccc1 (stereo not given) | 2.6µM* | 12% | -5% | 0% | -60* | ?
CC(=O)N1N=C(c2ccco2)CC1c1cc2cc(C)ccc2nc1Cl (stereo not given) | -5% | ? | 0% | 25% | -24 | -4%
CCOC(=O)[C@]1(C#N)[C@@H]2C=CC(C(C)=O)=CN2[C@@H](C(N)=O)[C@@H]1c1ccsc1 | 7% | 40µM* | 5% | ? | -12 | -4%
